In the supplement of paper PMC10849652:
About 8,800 targets were measured; listed, in parts, are those with a hit and a random draw of the rest. About 0.5% of all pairs of compound and target were hits. A number with no mark means an inactive call.

Experiments:
Experiment in all cases: log2 fold change, soluble protein after heating vs DMSO (PISA); higher = thermal stabilisation; K562 lysate, 10 uM; active = over 0.2 and 3.5 SD of the protein, either way, in both replicates (recomputed)
[1] = compound: CS(=O)(=O)CCNCc1ccc(-c2ccc3ncnc(Nc4ccc(OCc5cccc(F)c5)c(Cl)c4)c3c2)o1 [lapatinib]
Outline: (§1)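 The values are log-two fold changes in thermal stability compared with solvent controls and come from duplicates. They were obtained by TMTpro 16plex LC-MS/MS, with channel sums equalised, on the supernatant after 21,000xg for 90 min. That supernatant came from crude K562 extract at 1 mg/mL protein treated with 10 μM compound for 30 min, heated for 3 min across 48°C-58°C, pooled and brought to 0.5% NP-40 at 4°C.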

[2] = compound: CS(=O)(=O)N1CCN(Cc2cc3nc(-c4cccc5[nH]ncc45)nc(N4CCOCC4)c3s2)CC1 [pictilisib]
Outline: as §1

[3] = compound: C[C@@H](Oc1cc(-c2cnn(C3CCNCC3)c2)cnc1N)c1c(Cl)ccc(F)c1Cl [crizotinib]
Outline: as §1

[4] = compound: C[C@H](C1=CC=C(C=C1)C(=O)NC2=C3C=CNC3=NC=C2)N
Outline: as §1

[5] = compound: C[C@H](Nc1ncnc2nc[nH]c12)c1cc2cccc(Cl)c2c(=O)n1-c1ccccc1 [duvelisib]
Outline: as §1

[6] = compound: Cc1cc(Nc2cc(CN3CCOCC3)c3nc(C)c(Cc4ccc(Cl)cc4F)n3n2)n[nH]1 [gandotinib]
Outline: as §1

[7] = compound: Cc1cc(Nc2cc(N3CCN(C)CC3)nc(Sc3ccc(NC(=O)C4CC4)cc3)n2)n[nH]1 [tozasertib]
Outline: as §1

[8] = compound: Cc1ccc(-n2nc(C(C)(C)C)cc2NC(=O)Nc2ccc(OCCN3CCOCC3)c3ccccc23)cc1 [doramapimod]
Outline: as §1

[9] = compound: Cc1ccc(NC(=O)c2ccc(CN3CC[C@H](N(C)C)C3)c(C(F)(F)F)c2)cc1Nc1nccc(-c2cncnc2)n1 [bafetinib]
Outline: as §1

[10] = compound: Cc1cccc(CC(=O)N2CCc3c2ccc(-c2cn(C)c4ncnc(N)c24)c3F)n1
Outline: as §1

Sequence of UniProt Q13546 (Q13546 whole entry, looked up): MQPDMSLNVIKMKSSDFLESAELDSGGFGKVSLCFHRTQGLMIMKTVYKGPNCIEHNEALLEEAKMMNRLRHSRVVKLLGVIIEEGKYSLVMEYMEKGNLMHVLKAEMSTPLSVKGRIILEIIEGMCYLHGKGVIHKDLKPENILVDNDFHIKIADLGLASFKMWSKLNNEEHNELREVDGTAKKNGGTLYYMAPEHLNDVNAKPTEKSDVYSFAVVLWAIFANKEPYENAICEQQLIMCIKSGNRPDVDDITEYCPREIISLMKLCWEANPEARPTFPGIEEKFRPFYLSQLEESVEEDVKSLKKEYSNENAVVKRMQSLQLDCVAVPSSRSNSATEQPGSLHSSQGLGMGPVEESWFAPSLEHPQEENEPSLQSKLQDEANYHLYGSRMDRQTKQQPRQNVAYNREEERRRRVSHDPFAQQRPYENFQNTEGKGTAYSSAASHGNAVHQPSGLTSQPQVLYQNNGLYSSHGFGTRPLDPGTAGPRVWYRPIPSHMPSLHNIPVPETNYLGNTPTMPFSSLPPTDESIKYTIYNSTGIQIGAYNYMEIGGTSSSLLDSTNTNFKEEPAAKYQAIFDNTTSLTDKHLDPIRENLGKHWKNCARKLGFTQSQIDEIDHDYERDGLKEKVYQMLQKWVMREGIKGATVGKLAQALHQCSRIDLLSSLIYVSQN
Sequence of UniProt O94761 (O94761 whole entry, looked up): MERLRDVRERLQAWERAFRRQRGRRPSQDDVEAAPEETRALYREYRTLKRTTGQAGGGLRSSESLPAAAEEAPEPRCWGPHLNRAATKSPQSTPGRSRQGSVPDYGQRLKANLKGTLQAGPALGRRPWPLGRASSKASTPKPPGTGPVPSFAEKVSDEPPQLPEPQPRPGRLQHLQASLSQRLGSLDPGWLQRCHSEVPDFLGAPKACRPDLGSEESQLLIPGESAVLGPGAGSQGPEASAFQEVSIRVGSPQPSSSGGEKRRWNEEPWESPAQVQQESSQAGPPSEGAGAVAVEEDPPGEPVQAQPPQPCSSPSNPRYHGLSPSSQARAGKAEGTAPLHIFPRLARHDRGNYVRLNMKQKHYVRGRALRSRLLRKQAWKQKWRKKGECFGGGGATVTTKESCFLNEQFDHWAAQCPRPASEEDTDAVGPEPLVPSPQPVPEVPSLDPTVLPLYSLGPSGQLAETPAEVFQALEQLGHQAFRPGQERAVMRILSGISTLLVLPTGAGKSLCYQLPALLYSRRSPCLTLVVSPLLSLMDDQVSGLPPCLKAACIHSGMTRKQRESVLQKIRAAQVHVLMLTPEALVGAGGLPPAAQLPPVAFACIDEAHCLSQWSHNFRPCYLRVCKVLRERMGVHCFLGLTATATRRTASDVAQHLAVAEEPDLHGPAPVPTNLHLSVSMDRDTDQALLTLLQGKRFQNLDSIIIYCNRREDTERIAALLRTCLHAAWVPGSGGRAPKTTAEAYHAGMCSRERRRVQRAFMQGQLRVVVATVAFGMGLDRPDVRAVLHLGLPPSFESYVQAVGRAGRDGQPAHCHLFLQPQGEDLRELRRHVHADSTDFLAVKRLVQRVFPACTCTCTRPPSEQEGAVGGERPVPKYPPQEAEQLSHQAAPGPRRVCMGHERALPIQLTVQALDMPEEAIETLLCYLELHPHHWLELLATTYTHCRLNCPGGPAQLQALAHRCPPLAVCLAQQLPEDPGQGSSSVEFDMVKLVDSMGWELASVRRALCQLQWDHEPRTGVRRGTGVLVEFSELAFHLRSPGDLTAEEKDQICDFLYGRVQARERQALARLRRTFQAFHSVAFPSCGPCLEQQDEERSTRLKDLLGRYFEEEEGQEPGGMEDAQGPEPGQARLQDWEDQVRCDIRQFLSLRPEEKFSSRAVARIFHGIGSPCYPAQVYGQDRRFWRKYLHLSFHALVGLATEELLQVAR
Sequence of UniProt Q7L0Q8 (Q7L0Q8 whole entry, looked up): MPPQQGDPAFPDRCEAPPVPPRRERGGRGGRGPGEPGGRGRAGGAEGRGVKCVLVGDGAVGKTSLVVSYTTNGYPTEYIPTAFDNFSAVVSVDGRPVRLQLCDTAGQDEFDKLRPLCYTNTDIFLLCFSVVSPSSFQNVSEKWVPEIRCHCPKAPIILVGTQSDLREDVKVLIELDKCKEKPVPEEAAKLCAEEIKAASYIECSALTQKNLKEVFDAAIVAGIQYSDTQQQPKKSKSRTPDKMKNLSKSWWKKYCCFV
Sequence of UniProt Q9Y6D0 (Q9Y6D0 whole entry, looked up): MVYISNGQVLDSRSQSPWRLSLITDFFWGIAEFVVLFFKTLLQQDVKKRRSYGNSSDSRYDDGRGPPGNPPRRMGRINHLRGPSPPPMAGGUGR
Sequence of UniProt Q9HCK4 (Q9HCK4 whole entry, looked up): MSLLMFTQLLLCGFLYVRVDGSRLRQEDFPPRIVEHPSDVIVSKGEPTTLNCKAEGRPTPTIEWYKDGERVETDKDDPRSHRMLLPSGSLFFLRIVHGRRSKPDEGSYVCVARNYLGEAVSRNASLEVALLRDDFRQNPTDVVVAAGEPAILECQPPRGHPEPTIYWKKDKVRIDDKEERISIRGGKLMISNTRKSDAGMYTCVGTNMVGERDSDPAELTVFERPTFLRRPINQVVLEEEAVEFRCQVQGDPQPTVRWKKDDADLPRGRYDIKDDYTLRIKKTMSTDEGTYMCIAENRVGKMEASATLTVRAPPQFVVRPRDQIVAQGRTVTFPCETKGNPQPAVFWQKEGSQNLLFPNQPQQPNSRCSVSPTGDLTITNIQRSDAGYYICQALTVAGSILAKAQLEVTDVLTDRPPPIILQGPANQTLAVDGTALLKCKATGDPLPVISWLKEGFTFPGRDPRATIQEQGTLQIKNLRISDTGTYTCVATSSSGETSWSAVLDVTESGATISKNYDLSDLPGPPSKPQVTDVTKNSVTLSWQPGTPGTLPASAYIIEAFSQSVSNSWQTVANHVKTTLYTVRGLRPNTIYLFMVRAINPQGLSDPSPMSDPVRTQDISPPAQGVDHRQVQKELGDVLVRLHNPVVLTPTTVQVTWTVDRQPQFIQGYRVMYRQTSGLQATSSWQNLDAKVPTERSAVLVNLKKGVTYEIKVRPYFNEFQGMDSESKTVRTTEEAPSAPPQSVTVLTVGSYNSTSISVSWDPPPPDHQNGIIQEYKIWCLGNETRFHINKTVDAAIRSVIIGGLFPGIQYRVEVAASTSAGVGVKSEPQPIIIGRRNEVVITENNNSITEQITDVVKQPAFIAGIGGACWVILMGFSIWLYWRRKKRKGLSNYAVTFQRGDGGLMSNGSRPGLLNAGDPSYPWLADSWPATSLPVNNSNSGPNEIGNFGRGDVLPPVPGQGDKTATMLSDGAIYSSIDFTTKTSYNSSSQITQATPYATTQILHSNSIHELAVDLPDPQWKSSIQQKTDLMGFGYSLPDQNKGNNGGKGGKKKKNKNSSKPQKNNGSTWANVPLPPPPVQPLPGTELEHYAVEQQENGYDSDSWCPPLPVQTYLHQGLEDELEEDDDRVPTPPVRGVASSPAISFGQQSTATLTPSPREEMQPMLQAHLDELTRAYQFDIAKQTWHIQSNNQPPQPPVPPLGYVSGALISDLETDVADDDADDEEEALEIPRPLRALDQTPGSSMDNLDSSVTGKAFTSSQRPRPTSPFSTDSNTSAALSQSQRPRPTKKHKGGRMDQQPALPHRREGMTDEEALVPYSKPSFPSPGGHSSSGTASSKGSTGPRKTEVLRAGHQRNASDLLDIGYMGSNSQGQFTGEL
Sequence of UniProt Q13464 (Q13464 whole entry, looked up): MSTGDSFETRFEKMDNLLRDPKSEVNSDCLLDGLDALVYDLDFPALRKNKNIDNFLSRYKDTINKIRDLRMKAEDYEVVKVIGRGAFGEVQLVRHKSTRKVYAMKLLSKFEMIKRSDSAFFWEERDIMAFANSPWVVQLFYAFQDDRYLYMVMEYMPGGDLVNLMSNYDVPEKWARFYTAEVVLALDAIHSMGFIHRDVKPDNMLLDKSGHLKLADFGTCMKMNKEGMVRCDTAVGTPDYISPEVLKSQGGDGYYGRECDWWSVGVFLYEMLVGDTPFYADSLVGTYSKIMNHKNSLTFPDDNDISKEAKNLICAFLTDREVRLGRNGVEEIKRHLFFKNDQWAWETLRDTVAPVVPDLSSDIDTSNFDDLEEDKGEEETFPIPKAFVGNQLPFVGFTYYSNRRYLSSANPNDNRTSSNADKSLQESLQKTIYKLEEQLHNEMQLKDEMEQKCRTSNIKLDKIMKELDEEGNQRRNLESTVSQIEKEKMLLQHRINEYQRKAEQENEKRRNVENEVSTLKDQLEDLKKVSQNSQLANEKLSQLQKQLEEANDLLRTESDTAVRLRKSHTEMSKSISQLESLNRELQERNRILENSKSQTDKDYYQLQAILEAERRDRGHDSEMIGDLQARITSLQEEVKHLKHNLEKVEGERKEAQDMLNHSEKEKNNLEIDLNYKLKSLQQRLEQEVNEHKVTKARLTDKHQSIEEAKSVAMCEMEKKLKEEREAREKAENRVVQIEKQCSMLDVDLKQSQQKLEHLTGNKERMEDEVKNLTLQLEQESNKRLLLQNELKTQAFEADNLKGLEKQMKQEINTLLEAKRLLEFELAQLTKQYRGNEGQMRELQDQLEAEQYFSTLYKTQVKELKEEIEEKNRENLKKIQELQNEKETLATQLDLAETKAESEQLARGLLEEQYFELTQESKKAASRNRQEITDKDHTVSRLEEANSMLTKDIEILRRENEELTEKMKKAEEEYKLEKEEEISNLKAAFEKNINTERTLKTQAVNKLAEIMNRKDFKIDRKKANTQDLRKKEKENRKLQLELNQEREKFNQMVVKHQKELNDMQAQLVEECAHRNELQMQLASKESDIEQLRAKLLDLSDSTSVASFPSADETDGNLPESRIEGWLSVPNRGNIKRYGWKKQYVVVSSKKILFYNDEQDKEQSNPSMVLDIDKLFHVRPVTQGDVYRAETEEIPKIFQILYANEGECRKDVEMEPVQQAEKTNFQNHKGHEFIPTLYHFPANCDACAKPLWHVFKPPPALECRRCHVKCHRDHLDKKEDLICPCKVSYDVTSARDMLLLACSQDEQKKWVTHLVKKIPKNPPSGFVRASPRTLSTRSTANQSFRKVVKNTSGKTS
Sequence of UniProt P60059 (P60059 whole entry, looked up): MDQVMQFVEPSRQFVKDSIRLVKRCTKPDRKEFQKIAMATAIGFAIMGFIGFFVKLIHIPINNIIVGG

| Target | log2 fold change [1] | log2 fold change [2] | log2 fold change [3] | log2 fold change [4] | log2 fold change [5] | log2 fold change [6] | log2 fold change [7] | log2 fold change [8] | log2 fold change [9] | log2 fold change [10] |
| --- | --- | --- | --- | --- | --- | --- | --- | --- | --- | --- |
| SERPINI1 (UniProt Q99574) | 0.034 | -0.061 | 0.001 | 0.036 | 0.007 | 0.055 | 0.014 | -0.042 | -0.065 | 0.04 |
| RFC3 (UniProt P40938) | -0.045 | -0.009 | -0.043 | -0.072 | 0.037 | -0.039 | 0.027 | 0.016 | -0.051 | 0.1 |
| RFC5 (UniProt P40937) | 0.007 | -0.058 | -0.056 | -0.047 | 0.016 | -0.068 | 0.018 | 0.026 | -0.039 | 0.018 |
| SAR1B (UniProt Q9Y6B6) | 0.122 | 0.036 | -0.056 | -0.031 | 0.004 | 0.44 (active) | -0.005 | 0.578 (active) | -0.079 | 0.08 |
| RYR1 (UniProt P21817) | 0.028 | -0.048 | -0.229 | -0.017 | -0.032 | -0.027 | 0.04 | 0.112 | -0.13 | 0.016 |
| RPS9 (UniProt P46781) | -0.012 | 0.009 | 0.061 | 0.244 (active) | 0.006 | -0.087 | 0.016 | -0.023 | 0.034 | -0.07 |
| RPLP0P6 (UniProt Q8NHW5) | 0.003 | 0.033 | -0.013 | 0.014 | 0.016 | -0.013 | -0.005 | 0.001 | 0.274 (active) | 0.034 |
| SEC16A isoform 5 (UniProt O15027) | -0.019 | -0.044 | 0.018 | -0.039 | -0.013 | -0.014 | -0.001 | -0.002 | 0.031 | 0.029 |
| SEC61G (UniProt P60059) | -0.094 | 0.139 | 0.209 | -0.331 | 0.105 | 0.46 (active) | -0.168 | 0.098 | -0.192 | 0.338 |
| RDX (UniProt P35241) | -0.018 | 0.02 | 0.063 | 0.546 (active) | 0.005 | -0.093 | -0.005 | -0.045 | 0.077 | -0.136 |
| RPL36AL (UniProt Q969Q0) | 0.05 | 0.031 | 0.216 | 0.01 | -0.033 | -0.038 | 0.047 | -0.131 | 0.137 | 0.003 |
| RBM5 (UniProt P52756) | 0.029 | -0.013 | 0.005 | -0.268 | -0.058 | -0.015 | 0 | 0.058 | -0.051 | 0.089 |
| RIPK1 (UniProt Q13546) | 0.006 | -0.002 | 0.061 | -0.026 | -0.05 | 0.256 (active) | 0.326 (active) | 0.038 | 0.007 | 0.755 (active) |
| ROCK1 (UniProt Q13464) | -0.003 | -0.021 | 0.011 | – | 0.006 | -0.04 | 0.027 | -0.025 | -0.016 | 0.031 |
| RNPC3 (UniProt Q96LT9) | -0.018 | – | -0.043 | 0.036 | 0.072 | 0.016 | – | -0.115 | – | -0.115 |
| RDH11 (UniProt Q8TC12) | -0.035 | – | -0.034 | -0.11 | -0.011 | 0.298 (active) | 0.009 | 0.041 | – | 0.328 (active) |
| RBM45 (UniProt Q8IUH3) | -0.12 | – | -0.094 | 0.184 | – | -0.1 | – | 0.014 | – | 0.077 |

| Target | log2 fold change [1] | log2 fold change [2] | log2 fold change [3] | log2 fold change [4] | log2 fold change [5] | log2 fold change [6] | log2 fold change [7] | log2 fold change [8] | log2 fold change [9] | log2 fold change [10] |
| --- | --- | --- | --- | --- | --- | --- | --- | --- | --- | --- |
| RMI2 (UniProt Q96E14) | – | – | 0.005 | – | 0.013 | – | -0.068 | -0.012 | – | – |
| QSER1, A0A3B3IRW6 | -0.04 | – | -0.072 | – | 0.005 | – | -0.033 | 0 | – | – |
| ROBO2 isoform 3 (UniProt Q9HCK4) | 0.02 | – | -0.039 | – | – | – | – | 0.019 | – | – |
| RAB5IF isoform 5 (UniProt Q9BUV8) | -0.043 | -0.122 | – | 0.753 (active) | -0.071 | -0.234 | 0 | – | 0.221 | -0.357 |
| RHOU (UniProt Q7L0Q8) | -0.05 | – | -0.002 | -0.323 (active) | 0.024 | -0.031 | 0.113 | 0.038 | – | 0.056 |
| SEC16A isoform 3 (UniProt O15027) | – | – | – | – | 0.024 | – | – | – | – | – |
| RNF170 (UniProt Q96K19) | -0.011 | -0.332 | – | -0.042 | -0.229 | -0.198 | – | – | 0.024 | 1.2 (active) |
| RECQL4 (UniProt O94761) | – | -0.032 | -0.079 | -0.039 | 0.061 | -0.472 (active) | -0.014 | 0.029 | -0.099 | 0.146 |
| SERAC1 (UniProt Q96JX3) | – | -0.018 | – | -0.074 | 0.145 | 0.052 | -0.089 | – | -0.276 | 0.127 |
| RXRA (UniProt P19793) | -0.045 | – | -0.062 | -0.041 | 0 | -0.047 | – | 0.019 | – | 0.126 |
| SELENOK (UniProt Q9Y6D0) | -0.065 | -0.048 | – | -0.543 (active) | 0.082 | 0.52 (active) | – | – | -0.027 | 0.542 (active) |
| RNF2 (UniProt Q99496) | – | – | 0.087 | 0.484 (active) | 0.031 | -0.299 | 0.021 | -0.032 | – | -0.442 (active) |
| RPS6KA5 (UniProt O75582) | -0.024 | – | 0.028 | 0.13 | -0.011 | -0.23 | 0.106 | -0.043 | – | -0.032 |
| RNASEH1 (UniProt O60930) | – | – | – | -0.014 | – | -0.174 | – | – | – | 0.274 |
| RTTN (UniProt Q86VV8) | 0.306 | -0.034 | – | -0.053 | 0.067 | -0.289 | -0.07 | – | -0.032 | 0.203 |
| RFWD3 (UniProt Q6PCD5) | – | -0.12 | -0.066 | 0.036 | 0.041 | 0.004 | -0.037 | 0.036 | -0.04 | 0.107 |
| SEMA4G isoform 2 (UniProt Q9NTN9) | – | – | -0.084 | 0.036 | -0.294 | 0.019 | 0.082 | -0.053 | – | -0.024 |
